For experiment [1], the target named is Actin, cytoplasmic 1 (UniProt P60709). In words: cross-linking mass spectrometry.
Experiment [2] has as its target DNA replication licensing factor MCM5 (UniProt P33992). In words: cross-linking mass spectrometry.
Experiment [3] deals with Acidic leucine-rich nuclear phosphoprotein 32 family member B (UniProt Q92688). In words: cross-link between two proteins; cross-linking mass spectrometry.
Experiment [4] has as its target Ankyrin-1 (UniProt P16157). The experiment is described as above.
Experiment [5] has as its target Centrosomal protein of 85 kDa (UniProt Q6P2H3). The description is as above.
The target of experiment [6] is Heterogeneous nuclear ribonucleoprotein K (UniProt P61978). The description is as above.
The target in experiment [7] is Filamin-C (UniProt Q14315). The experiment is described as above.
For experiment [8], the target named is Heterogeneous nuclear ribonucleoprotein A/B (UniProt Q99729). Described as above.
Experiment [9] concerns the target Heterogeneous nuclear ribonucleoprotein M (UniProt P52272). The description is as above.
Experiment [10] concerns the target Leucine--tRNA ligase, cytoplasmic (UniProt Q9P2J5). The experiment is described as above.
The target in experiment [11] is Plastin-1 (UniProt Q14651). Described as above.
Plastin-1, sequence (Q14651 whole entry): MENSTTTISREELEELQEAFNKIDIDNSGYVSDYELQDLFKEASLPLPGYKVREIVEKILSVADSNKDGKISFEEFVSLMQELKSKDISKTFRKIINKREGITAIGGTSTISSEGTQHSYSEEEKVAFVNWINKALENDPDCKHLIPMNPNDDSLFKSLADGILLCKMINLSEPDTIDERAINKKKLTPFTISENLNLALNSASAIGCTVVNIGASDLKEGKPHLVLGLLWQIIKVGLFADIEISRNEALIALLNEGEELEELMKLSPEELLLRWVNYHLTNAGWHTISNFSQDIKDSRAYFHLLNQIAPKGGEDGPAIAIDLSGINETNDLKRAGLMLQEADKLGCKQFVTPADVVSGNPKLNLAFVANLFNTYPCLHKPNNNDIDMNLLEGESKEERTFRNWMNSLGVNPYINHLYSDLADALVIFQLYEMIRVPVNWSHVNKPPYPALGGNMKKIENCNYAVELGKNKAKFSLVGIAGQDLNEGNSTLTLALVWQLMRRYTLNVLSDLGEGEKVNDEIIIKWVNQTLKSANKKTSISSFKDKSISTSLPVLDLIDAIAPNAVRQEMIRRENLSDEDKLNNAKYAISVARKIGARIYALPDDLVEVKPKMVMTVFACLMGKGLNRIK
Experiment [12] has as its target Platelet-activating factor acetylhydrolase IB subunit alpha1 (UniProt Q15102). Described as above.
In experiment [13] the target is Splicing factor 3B subunit 3 (UniProt Q15393). The experiment is described as above.
Experiment [14] concerns the target Tubulin alpha-4A chain (UniProt P68366). Described as above.
Experiment [15] deals with Tubulin beta-2B chain (UniProt Q9BVA1). Described as above.
Tubulin beta-2B chain, sequence (Q9BVA1 whole entry): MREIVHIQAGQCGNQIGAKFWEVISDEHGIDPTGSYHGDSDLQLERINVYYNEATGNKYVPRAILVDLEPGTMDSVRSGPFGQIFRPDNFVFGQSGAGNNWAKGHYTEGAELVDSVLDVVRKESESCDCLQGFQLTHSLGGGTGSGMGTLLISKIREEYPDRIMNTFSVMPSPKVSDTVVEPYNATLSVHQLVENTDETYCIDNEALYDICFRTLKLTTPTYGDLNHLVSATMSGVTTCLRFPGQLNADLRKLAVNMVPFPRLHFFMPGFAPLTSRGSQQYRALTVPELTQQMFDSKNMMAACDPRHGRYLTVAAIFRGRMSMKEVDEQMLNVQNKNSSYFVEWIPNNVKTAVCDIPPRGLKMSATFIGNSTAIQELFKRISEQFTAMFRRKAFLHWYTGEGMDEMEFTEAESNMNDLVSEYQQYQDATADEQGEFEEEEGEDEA
Experiment [16] addresses Tubulin beta-4B chain (UniProt P68371). The experiment is described as above.
In experiment [17] the target is Zincore component SEPHS1 (UniProt P49903). The description is as above.
Experiment [18] has as its target Heterogeneous nuclear ribonucleoproteins C1/C2 (UniProt P07910). In words: cross-link between two proteins; affinity purification or IP with mass spectrometry; cross-linking mass spectrometry.
For experiment [19], the target named is Heterogeneous nuclear ribonucleoprotein F (UniProt P52597). Described as above.
Heterogeneous nuclear ribonucleoprotein F, sequence (P52597 whole entry): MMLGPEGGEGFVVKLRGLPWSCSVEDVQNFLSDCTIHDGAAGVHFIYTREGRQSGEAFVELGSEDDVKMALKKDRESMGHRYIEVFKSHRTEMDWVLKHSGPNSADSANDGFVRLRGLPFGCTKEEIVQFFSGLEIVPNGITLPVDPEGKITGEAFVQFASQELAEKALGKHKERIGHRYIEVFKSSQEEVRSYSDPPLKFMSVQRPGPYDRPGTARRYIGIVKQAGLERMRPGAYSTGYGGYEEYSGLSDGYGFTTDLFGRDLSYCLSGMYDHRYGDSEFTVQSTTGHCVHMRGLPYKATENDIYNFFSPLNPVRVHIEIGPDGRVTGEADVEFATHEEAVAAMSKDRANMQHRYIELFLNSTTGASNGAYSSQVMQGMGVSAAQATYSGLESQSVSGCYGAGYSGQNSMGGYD
For experiment [20], the target named is RNA binding motif protein, X-linked-like-1 (UniProt Q96E39). The experiment is described as above.
RNA binding motif protein, X-linked-like-1, sequence (Q96E39 whole entry): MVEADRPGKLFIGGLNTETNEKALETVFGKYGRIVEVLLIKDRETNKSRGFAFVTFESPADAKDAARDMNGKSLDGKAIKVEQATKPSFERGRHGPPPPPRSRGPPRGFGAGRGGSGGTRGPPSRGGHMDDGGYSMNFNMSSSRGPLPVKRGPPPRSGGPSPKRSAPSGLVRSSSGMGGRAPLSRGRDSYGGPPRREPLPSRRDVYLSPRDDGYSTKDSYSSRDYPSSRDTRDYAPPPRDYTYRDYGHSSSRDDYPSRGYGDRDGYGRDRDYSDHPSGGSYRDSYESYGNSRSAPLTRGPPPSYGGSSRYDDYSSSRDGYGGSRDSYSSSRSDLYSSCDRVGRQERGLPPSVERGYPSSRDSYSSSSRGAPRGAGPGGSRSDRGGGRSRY

From paper PMC12350791 come the findings set out here.

Heat shock protein HSP 90-beta, P08238, sequence (P08238 whole entry): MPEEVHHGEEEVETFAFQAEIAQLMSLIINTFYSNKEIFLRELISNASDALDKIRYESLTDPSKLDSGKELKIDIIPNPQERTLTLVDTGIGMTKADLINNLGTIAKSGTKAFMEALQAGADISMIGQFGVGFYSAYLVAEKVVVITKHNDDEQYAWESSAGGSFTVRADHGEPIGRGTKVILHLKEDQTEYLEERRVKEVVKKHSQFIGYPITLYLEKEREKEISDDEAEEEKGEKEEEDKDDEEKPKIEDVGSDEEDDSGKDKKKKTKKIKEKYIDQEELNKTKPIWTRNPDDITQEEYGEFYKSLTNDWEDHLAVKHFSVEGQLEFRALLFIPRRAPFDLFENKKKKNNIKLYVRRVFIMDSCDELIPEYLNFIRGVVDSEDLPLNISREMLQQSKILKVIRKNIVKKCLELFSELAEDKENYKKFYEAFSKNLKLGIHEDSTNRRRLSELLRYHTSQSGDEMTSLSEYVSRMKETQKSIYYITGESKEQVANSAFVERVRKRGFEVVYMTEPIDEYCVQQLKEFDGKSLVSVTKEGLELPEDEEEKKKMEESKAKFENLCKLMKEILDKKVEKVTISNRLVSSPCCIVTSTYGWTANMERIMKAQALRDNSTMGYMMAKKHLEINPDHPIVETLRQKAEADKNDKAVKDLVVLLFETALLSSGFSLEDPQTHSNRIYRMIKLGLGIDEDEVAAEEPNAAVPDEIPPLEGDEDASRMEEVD
Ankyrin-1, sequence (P16157 whole entry): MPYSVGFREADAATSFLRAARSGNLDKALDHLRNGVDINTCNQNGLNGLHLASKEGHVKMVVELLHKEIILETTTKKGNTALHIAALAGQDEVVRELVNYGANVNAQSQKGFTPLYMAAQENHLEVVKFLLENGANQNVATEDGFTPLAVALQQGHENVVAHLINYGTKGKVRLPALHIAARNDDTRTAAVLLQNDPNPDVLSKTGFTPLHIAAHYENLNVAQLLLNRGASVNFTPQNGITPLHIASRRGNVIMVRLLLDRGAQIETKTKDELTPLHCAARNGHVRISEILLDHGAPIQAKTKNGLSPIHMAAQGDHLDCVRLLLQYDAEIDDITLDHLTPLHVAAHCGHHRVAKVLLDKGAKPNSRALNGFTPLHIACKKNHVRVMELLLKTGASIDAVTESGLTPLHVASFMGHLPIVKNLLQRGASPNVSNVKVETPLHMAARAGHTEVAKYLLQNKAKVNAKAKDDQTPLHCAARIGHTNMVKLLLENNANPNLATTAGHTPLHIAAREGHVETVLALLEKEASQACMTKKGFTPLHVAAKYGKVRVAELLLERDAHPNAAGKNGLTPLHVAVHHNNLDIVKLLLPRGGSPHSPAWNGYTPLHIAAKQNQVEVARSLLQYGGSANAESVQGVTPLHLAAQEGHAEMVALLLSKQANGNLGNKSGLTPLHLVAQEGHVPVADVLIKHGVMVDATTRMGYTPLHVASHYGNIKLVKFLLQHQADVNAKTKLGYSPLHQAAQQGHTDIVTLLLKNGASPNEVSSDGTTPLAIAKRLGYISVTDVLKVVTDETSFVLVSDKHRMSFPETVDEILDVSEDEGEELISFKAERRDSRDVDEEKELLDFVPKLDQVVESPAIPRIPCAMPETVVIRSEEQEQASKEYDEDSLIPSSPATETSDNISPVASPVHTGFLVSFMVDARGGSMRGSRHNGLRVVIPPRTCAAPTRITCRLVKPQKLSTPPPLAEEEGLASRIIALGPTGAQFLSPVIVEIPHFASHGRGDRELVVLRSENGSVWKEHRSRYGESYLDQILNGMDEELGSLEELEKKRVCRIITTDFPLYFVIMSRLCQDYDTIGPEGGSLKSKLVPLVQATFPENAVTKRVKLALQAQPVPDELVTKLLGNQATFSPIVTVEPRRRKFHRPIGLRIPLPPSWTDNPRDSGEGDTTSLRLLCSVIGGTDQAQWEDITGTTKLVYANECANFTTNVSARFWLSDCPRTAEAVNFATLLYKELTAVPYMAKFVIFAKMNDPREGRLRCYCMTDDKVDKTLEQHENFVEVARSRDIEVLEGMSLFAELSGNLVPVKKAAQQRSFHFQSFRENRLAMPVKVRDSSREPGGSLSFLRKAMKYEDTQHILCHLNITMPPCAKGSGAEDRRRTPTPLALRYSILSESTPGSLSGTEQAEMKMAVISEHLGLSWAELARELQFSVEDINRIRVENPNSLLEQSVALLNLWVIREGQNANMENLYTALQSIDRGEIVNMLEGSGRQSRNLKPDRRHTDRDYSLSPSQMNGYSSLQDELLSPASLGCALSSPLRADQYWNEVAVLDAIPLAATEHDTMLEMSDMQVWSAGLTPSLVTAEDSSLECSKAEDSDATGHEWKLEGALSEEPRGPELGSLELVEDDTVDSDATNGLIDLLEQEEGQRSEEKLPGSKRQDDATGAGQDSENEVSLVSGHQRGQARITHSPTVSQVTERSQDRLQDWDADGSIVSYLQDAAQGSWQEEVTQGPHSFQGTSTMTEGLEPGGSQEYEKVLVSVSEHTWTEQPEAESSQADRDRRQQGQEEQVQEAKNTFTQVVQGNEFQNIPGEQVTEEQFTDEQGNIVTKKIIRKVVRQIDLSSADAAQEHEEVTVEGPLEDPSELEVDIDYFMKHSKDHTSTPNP
Platelet-activating factor acetylhydrolase IB subunit alpha1, sequence (Q15102 whole entry): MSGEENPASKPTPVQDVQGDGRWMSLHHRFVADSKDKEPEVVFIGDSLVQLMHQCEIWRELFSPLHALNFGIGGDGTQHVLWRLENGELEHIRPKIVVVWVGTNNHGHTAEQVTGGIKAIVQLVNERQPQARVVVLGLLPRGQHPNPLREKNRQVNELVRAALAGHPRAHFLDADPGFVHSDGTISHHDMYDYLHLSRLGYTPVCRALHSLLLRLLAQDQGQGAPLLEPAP
Acidic leucine-rich nuclear phosphoprotein 32 family member B, sequence (Q92688 whole entry): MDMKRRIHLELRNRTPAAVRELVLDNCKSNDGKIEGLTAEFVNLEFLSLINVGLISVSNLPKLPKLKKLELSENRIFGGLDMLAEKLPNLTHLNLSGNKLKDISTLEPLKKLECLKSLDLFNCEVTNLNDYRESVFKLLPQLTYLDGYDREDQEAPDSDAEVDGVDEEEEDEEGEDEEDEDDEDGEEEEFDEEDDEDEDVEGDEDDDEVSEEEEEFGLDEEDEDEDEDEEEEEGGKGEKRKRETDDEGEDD

For Formin-like protein 1, O95466, the “listed as a hit” value in [1] was “yes”.

Turning to “DNA replication licensing factor MCM4, P33991”, the “listed as a hit” value in experiment [2] is listed as “yes”.

Regarding “Acidic leucine-rich nuclear phosphoprotein 32 family member A, P39687”, the “listed as a hit” value in experiment [3] is reported as “yes”.

As to “Spectrin alpha chain, erythrocytic 1, P02549”, the “listed as a hit” value in experiment [4] is “yes”.

Take Heat shock protein HSP 90-beta, P08238: the “listed as a hit” value in experiment [5] and in experiment [6] was “yes” throughout.

Consider Filamin-B, O75369, for which, in experiment [7], the “listed as a hit” value was “yes”.

Consider “Heterogeneous nuclear ribonucleoprotein A1, P09651”, for which the “listed as a hit” value in experiment [8] is “yes”.

Consider Matrin-3, P43243, for which the “listed as a hit” value in experiment [9] was “yes”.

Turning to “Isoleucine--tRNA ligase, cytoplasmic, P41252”, the “listed as a hit” value in experiment [10] is “yes”.

As to Plastin-2, P13796, the “listed as a hit” value in [11] is “yes”.

For the substance “Platelet-activating factor acetylhydrolase IB subunit alpha2, P68402”, the “listed as a hit” value in [12] is listed as “yes”.

On to Splicing factor 3B subunit 2, Q13435, for which the “listed as a hit” value in [13] is “yes”.

On to Stathmin, P16949, for which the “listed as a hit” value in experiment [14] is listed as “yes”.

For the substance Tubulin alpha-1C chain, Q9BQE3, the “listed as a hit” value in experiment [15] is “yes”.

Consider Elongation factor 1-alpha 1, P68104, for which the “listed as a hit” value in experiment [16] is given as “yes”.

On to “Heterogeneous nuclear ribonucleoprotein D-like, O14979”, for which the “listed as a hit” value in experiment [17] and in experiment [18] was “yes” in each case.

Take “Heterogeneous nuclear ribonucleoproteins C1/C2, P07910”: the “listed as a hit” value in [19] and in [20] was “yes” in each case.
